VACV mCherry inh: qHTS for Stage-Specific Inhibitors of Vaccinia Orthopoxvirus: mCherry Reporter Primary qHTS | Vaccinia virus mCherry reporter infection, fluorescence | Potency, µM (top dose mostly 36.5 µM), inactives show top-dose activity change, negative = inhibition, most hits filed as inhibitors | 310,000 compounds, 0.63% hits | AID 720579, 2013; calls by dose curve; tested in A549 cells; note: nearly all actives have a fitted effect of over 35% in size
Pf growth 96h: Primary qHTS for delayed death inhibitors of the malarial parasite plastid, 96 hour incubation | P. falciparum luciferase reporter growth, 96 h | Potency, µM (highest dose often 28.7 µM), inactives show at the top dose activity change, negative = inhibition, most hits filed as inhibitors | 320,000 compounds, 6.9% hits
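Erythrocytes infected with luciferase-expressing P. falciparum were dispensed at 2% hematocrit and 0.05% parasitemia (final), then incubated with compounds 96 hours at 37 C in 5% CO2. Luminescence after detection reagent addition reported growth.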
AMA1 RON2 block: qHTS for Inhibitors of AMA1-RON; Towards Development of Antimalarial Drug Lead: Primary Screen | 360,000 compounds, 0.2% hits | AID 720542, 2013 | Potency, µM (series often up to 58.2 µM), for the others: at the top dose activity change, negative = inhibition, actives largely listed as inhibitors | AlphaScreen AMA1-biotinylated RON2 peptide binding | Plasmodium falciparum AMA1 (3D7) - RON2 peptide interaction;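 note: 0% = vehicle wells and -100% = peptide control; nearly all actives have a fitted effect of over 45% in size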
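AMA1 (3D7) with his tag at 25 nM final met compounds first, then biotinylated RON2 peptide at 25 nM; detection used donor plus acceptor beads, 10 µg/mL apiece, read by AlphaScreen after 30 min at room temperature.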
VACV Venus inh: qHTS for Stage-Specific Inhibitors of Vaccinia Orthopoxvirus: Venus Reporter Primary qHTS | Vaccinia virus Venus reporter expression, fluorescence | Potency, µM (top dose mostly 36.5 µM), inactives show at the top dose activity change, negative = inhibition, actives largely listed as inhibitors | 330,000 compounds, 0.46% hits | AID 720580, 2013; calls by dose curve; tested in A549 cells; note: nearly all actives have a fitted effect of over 30% in size
Pf growth 48h: Primary qHTS for delayed death inhibitors of the malarial parasite plastid, 48 hour incubation; P. falciparum luciferase growth in erythrocytes, 48 h; Potency, µM (titrated, usually from 28.7 µM), inactives show top-dose activity change, negative = inhibition, hits mostly inhibitors; 310,000 compounds, 5.9% hits
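Parasite viability was followed by luminescence of a genomically integrated firefly luciferase. Cultures held 0.1% parasitemia at 2% hematocrit (final), incubated under 5% CO2 at 37 C.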
* = called active by the depositor; i = inactive; ? = inconclusive; . = not tested or not shown; [ ] = another dose, or the depositor's remark. A selection: hits, their analogues and other compounds. The true share with any hit is near 8.7%. Unless noted, calls come from the whole dose curve; as a rule, active = well fitted curve in the direction sought with a large enough effect; inconclusive = small, poorly fitted or top-dose-only effect, or another doubt; inactive = no such curve, though single readings can be large; an effect the other way counts as inactive or inconclusive. Unless noted, % is set by controls: 0 for no effect and ±100 for the full control effect; potency is the fitted concentration of half-maximal effect.

SMILES | VACV mCherry inh | Pf growth 96h | AMA1 RON2 block | VACV Venus inh | Pf growth 48h
O.O.O.O.O.O.O.O=S(=O)([O-])[O-].[Co+2] | . | 1.7µM* | . | . | 6.7µM*
CC(C)CC(=O)Nc1ccc(-c2cn3ccsc3n2)cc1 | . | 13µM* | -23% | ? | 74%
CC(C)c1nc2c(c(=O)c3ccccc3n2C)c(=O)n1CCc1ccccc1 | i | 4.7µM* | 6% | 2% | ?
COc1ccc(CNC(=O)c2ccc(N3CCCC3)c(NC(=O)NCc3ccc(C)cc3)c2)cc1 | -22% | . | . | -25% | .
Cc1ccc(-c2cn3c(n2)sc2cc(C(=O)NCc4cccs4)ccc23)cc1 | -17% | . | . | -8% | .
CCc1c(C)sc(NC(=O)c2cc(-c3ccc(OC)cc3)on2)c1C#N | 4% | . | . | -1% | .
COc1ccc(CN2CCCC(C(=O)c3ccc(Cl)cc3)C2)c(O)c1 (stereo not given) | . | -72% | 1% | . | 0.83µM*
COc1ccc(OC)c(NC(=O)c2cc(S(=O)(=O)NCc3ccco3)ccc2F)c1 | . | 1.2µM* | 7% | . | 0%
CCOC(=O)CSc1nc2cc3c(cc2cc1CC)OCCO3 | -2% | 12µM* | -17% | -6% | ?
COc1cccc(C(=O)Nc2nc3ccccc3s2)c1 | . | 15µM* | -4% | . | 323%
COc1cc(/C=C/c2cncc(/C=C/c3cc(OC)c(OC)c(OC)c3)c2)cc(OC)c1OC | -20% | . | . | -5% | .
CCn1c(CCNC(=O)c2ccc(OC)c(OC)c2)nc2ccccc21 | . | ? | -5% | . | -29%
CCOC(=O)C1=C(CNCc2ccccc2Cl)NC(=O)NC1c1cccc([N+](=O)[O-])c1 (stereo not given) | ? | 0.93µM* | 26% | ? | ?
Cc1cc(C)cc(NC(=O)C2CCCN(S(=O)(=O)c3cccc4nsnc34)C2)c1 (stereo not given) | ? | . | . | -22% | .
CCOc1ccc(OCC(=O)Nc2c(C(=O)Nc3ccc(C)cc3)oc3ccccc23)cc1 | -9% | . | . | -12% | .
CCOc1ccc(CNC(=S)N/N=C/c2cccnc2)cc1 | . | 6% | 65% | . | -7%
COC(=O)C1=C(c2ccccc2)C[C@@H]2CC[C@H]1N2C(=O)N1CCCC1 | -1% | . | 1% | -18% | .
CCOc1ccccc1N1CCN(c2ncnc3scc(-c4ccc(OC)cc4)c23)CC1 | ? | ? | -3% | -12% | 5.9µM*
O=C(c1ccco1)N1CCN(C(c2ccc(F)cc2)c2nnnn2Cc2cccs2)CC1 (stereo not given) | i | 0.93µM* | 6% | -17% | ?
N#Cc1cc(-c2ccccc2)cn(Cc2c(Cl)cccc2Cl)c1=O | . | 1.7µM* | -5% | . | ?
CCc1ccccc1NC(=O)CCNS(=O)(=O)c1ccc2c(c1)CCN2C(=O)C1CC1 | -11% | . | . | -5% | .
Cc1ccc2c(c1)C(c1ccc(F)cc1)N(C(=O)C(C)C)CC(=O)N2 (stereo not given) | -25% | . | . | -12% | .
Cc1ccc2c(c1N)C(=O)c1ccccc1C2=O | -14% | 159% | ? | 53% | 80%
Cc1ccc(-c2[nH]n3c(=O)c4c(nc3c2C)CCCC4)cc1 | . | -28% | -18% | . | 0.046µM*
NC(=O)N/N=C\c1cc(Br)ccc1O | -13% | 17% | 62% | -17% | -15%
SMILES | VACV mCherry inh | Pf growth 96h | AMA1 RON2 block | VACV Venus inh | Pf growth 48h
O=C(C[n+]1ccccc1Br)c1ccc(O)c(O)c1 | -20% | . | . | 5% | .
CCCCN(CCCC)CC(O)Cn1cc(/C=C/C(=O)c2ccccc2)c2ccccc21 (stereo not given) | -16% | . | . | -18% | .
CCCN1C2=NCCN2c2ccccc21 | . | 4.1µM* | -1% | 4% | -9%
COc1ccc(C(=O)Nc2cc(C)on2)cc1OC | . | 104% | 1% | . | 24%
COc1ccc(Nc2ccc3c(c2)=NC2(CCCCC2)[N+]=3[O-])cc1 | ? | ? | -26% | ? | 12µM*
CCOc1ccc(N(CC)S(=O)(=O)N2CCCC(C(=O)Nc3ccc(OC)c(OC)c3)C2)cc1 (stereo not given) | -8% | . | . | -2% | .
CCOC(=O)c1cccc(NC(=O)NCc2cccn2Cc2ccccc2)c1 | -9% | . | . | -10% | .
CCOC(=O)c1cnc(SCc2ccc(C)cc2)nc1N | -7% | 0.052µM* | 29% | 1% | 70%
Cc1cc(C)c(C#N)c(Sc2nc(C)c([N+](=O)[O-])c(C)c2C#N)n1 | ? | . | -3% | ? | .
Cc1cccc(NC(=S)N2CCN(S(=O)(=O)c3cccc(F)c3)CC2)c1 | -24% | ? | 22% | -23% | 13µM*
Cn1c(=O)c(C(=O)CN2CCCc3ccccc32)c(N)n(Cc2ccccc2)c1=O | -18% | . | -2% | 3% | ?
O=C(CSc1nnc(-c2cccs2)o1)Oc1ccc(Cl)cc1 | -8% | . | . | -10% | .
CC(C)Cn1c2c(c(=O)[nH]c1=O)C(C(F)(F)F)(C(F)(F)F)N=C(CCC1CCCCC1)N2 | -17% | 0% | 14% | -12% | 9.3µM*
O=C(CN1CCN(c2ccccn2)CC1)Nc1ccccc1Br | . | ? | 0% | . | 5.2µM*
OCCC1CN(Cc2cccn2-c2cccnc2)CCN1CCc1ccccc1 (stereo not given) | i | ? | -12% | -10% | -6%
Cc1ccc(NC(=O)Cn2cc(C(=O)c3ccco3)c3ccccc32)c(C)c1 | -24% | . | . | -20% | .
O=C(CN1CCN(c2ccccn2)CC1)Nc1cc(C(F)(F)F)ccc1Cl | . | . | -2% | -30% | 9.3µM*
CCc1cc(CNC(=O)CC2C(=O)NCCN2Cc2ccc(-c3ccccc3)cc2)on1 (stereo not given) | . | 2.1µM* | 15% | . | -16%
CCOC(=O)C1CCN(c2c(C(=O)c3ccc(OCC)cc3)cnc3ccc(OC)cc23)CC1 | i | . | . | -9% | .
COc1ccc(-n2nc(C(=O)NCC(=O)Nc3cc(OC)ccc3OC)c3ccccc3c2=O)cc1 | -9% | ? | -5% | -13% | 3.3µM*
COCCNC(=O)c1c[nH]c2ccc(S(=O)(=O)N3CCc4ccccc43)cc2c1=O | ? | -28% | 7% | 5.6µM* | ?
O=C(c1ncn(Cc2ccccc2)c1C(=O)N1CCN(c2ccccc2)CC1)N1CCN(c2ccccc2)CC1 | ? | . | -24% | -29% | .

Compound activity deposited in PubChem BioAssay by National Center for Advancing Translational Sciences (NCATS).
